Results on 22 sequences are retold here after the OligoGym collection.
Further: reference of the scale not given here.

In the first assay the target is LEPRE1. Kind of assay: pooled miR-30 sensor sort-seq; sequence = guide strand. The settings on record: shRNA.
TTCTCCAACTTGTTGATCTTGA yielded a sensor-assay potency score (higher = more potent) of 0.193.

As to TCCAGCTCCATCTCTTCGCTGA, the sensor-assay potency score (higher = more potent) was -0.664.

Turning to TACACAGACACTTAAGTACTGT, the sensor-assay potency score (higher = more potent) was -0.0661.

Turning to TGTATCGCTGTCATGCAGCGGC, the sensor-assay potency score (higher = more potent) was -0.603.

Turning to TGCAGCAACAGCTTTCTCCAAC, the sensor-assay potency score (higher = more potent) is -1.07.

Turning to TTGGTAATAGTCTAGGTTCTGC, the sensor-assay potency score (higher = more potent) is -0.468.

For the sequence TACTGTATCGCTGTCATGCAGC, the sensor-assay potency score (higher = more potent) is -0.397.

On to TTGTTGATCTTGAAGTAGGCGA, for which the sensor-assay potency score (higher = more potent) was -0.0372.

With TAGAGTCGCACTCCCAGTCGAA, the sensor-assay potency score (higher = more potent) is -0.94.

For TTCTCTTGCAATCTCTTGGGAA, the sensor-assay potency score (higher = more potent) was -0.439.

As to TTGAGTCTCAAGATCCTTGAAG, the sensor-assay potency score (higher = more potent) was -0.379.

TTTCTCTTGCAATCTCTTGGGA: the sensor-assay potency score (higher = more potent) was -0.177.

Another assay concerns the target LGALS1. The description is as above. The settings on record: shRNA.
With TTCAGCACGAAGCTCTTAGCGT, the sensor-assay potency score (higher = more potent) is -0.712.

ATTTGATCTTGAAGTCACCGTC came in with a sensor-assay potency score (higher = more potent) of 0.155.

For TTGACGGTCAGGTTGGCCTGGT, the sensor-assay potency score (higher = more potent) is -0.281.

Consider TTGATCTTGAAGTCACCGTCAG, for which the sensor-assay potency score (higher = more potent) was found to be 0.0268.

For the sequence TTGCACACGATGGTGTTGGCGT, the sensor-assay potency score (higher = more potent) is -0.422.

With TTCGTATCCATCTGGCAGCTTG, the sensor-assay potency score (higher = more potent) was -0.744.

On to TTGAGATTCAGGTTGCTGGCGA, for which the sensor-assay potency score (higher = more potent) worked out at 0.199.

As for TTGCTGTTGCACACGATGGTGT, the sensor-assay potency score (higher = more potent) is -0.61.

As for TGATCTTGAAGTCACCGTCAGC, the sensor-assay potency score (higher = more potent) was -1.02.

In turn, TTTGATCTTGAAGTCACCGTCA gave a sensor-assay potency score (higher = more potent) of 0.476.
